Out of some 420,000 compounds screened, about 50,000 (12%) were called active. Roughly 26% stayed inconclusive and do not appear here. Only a selection was taken, and actives are over-represented in it overall. Unmarked numbers belong to inactive results. Calls come from the whole dose curve; as a rule, active = well fitted inhibition curve with a large enough effect; inconclusive = small, poorly fitted or top-dose-only effect; inactive = flat fitted curve, though single readings scatter.
% is set by controls: 0 for no effect and ±100 for the full control effect; potency is the fitted concentration of half-maximal effect.

The assay is described as follows: qHTS for Inhibitors of human tyrosyl-DNA phosphodiesterase 1 (TDP1): qHTS in cells in presence of CPT. Note: nearly all actives have a fitted effect of over 55% in size. The settings on record: chicken DT40 Tdp1-/-;hTDP1 cells + 20 nM CPT, ATP luminescence, 48 h; series mostly up to 46.2 µM; activity change, negative = growth inhibition: at the top concentration. The method in brief: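 Cell growth measured by CellTiter-Glo luminescence after a minimum 48 h, 37 C compound exposure with 20 nM CPT in Tdp1-knockout DT40 cells stably expressing hTDP1, seeded 400/well; qHTS titration format.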
On the technique in general: Quantitative high-throughput screening tests each substance at several concentrations.
Regarding `CS(=O)(=O)c1ccc(C(=O)OCC(=O)NNC(=O)COc2ccc(Cl)cc2)cc1`, the “activity change, negative = growth inhibition” value was 6.33%.
Regarding `O=C(Nc1ccccc1Cl)Nn1cnnc1`, the “activity change, negative = growth inhibition” value is -0.423%.
On to `CCc1nn(CCCN2CCN(c3cccc(Cl)c3)CC2)c(=O)n1CCOc1ccccc1`, for which the Potency was 11.6 µM (active).
As to `CC(=O)N[C@H]1[C@H]([C@H](O)[C@H](O)CO)OC(C(=O)O)=C[C@@H]1O`, the “activity change, negative = growth inhibition” value is -10.2%.
As for `COc1cc(C(O)c2nc(-c3cccc(C(=O)O)c3)cs2)ccc1F` (stereo not given), the “activity change, negative = growth inhibition” value is 7.12%.
As for `CS/C(=C\[N+](=O)[O-])Nc1ccc(C)cc1`, the Potency entry was “inactive”.
With `COc1cc(SC)ccc1C(=O)Nc1nc(C)cs1`, the Potency was 20.6 µM (active).
As to `O=C(NCc1ccccc1)c1cc(-c2cccc(Cl)c2)on1`, the “activity change, negative = growth inhibition” value is -18.1%.
On the same count and under the same terms, to `CN(C)/C=C(\C#N)C(=O)c1cccnc1Oc1cccc(F)c1` belongs 3.34%; to `CC[C@]12c3[nH]c4ccc(Cl)cc4c3CCN1C(=O)[C@@H](CC(=O)NCCN1CCOCC1)C[C@@H]2C(=O)N1CCN(C(=O)C2CC2)CC1`, -14.3%; to `C=CCN1C(=O)C2(OCCCO2)c2cccc(Cl)c21`, -7.94%.
As to `COc1ccc(NC(=O)c2cc(-c3ccc(C)cc3)on2)cc1`, the “activity change, negative = growth inhibition” value was 9.84%.
`CCOC(=O)CC1C(=O)NCCN1c1nc2c(C)cccn2c(=O)c1/C=C1\SC(=S)N(C(C)CC)C1=O` (stereo not given): the Potency was 16.4 µM (active).
`COc1ccc(OC)c(C(c2nnnn2C(C)(C)C)N2CCc3ccccc3C2)c1` (stereo not given): the Potency is 20.6 µM (active).
For the compound `CCOC(=O)c1ccc(NC(=O)CC2C(=O)N(c3cccc(OC)c3)C(=O)N2C2CCCCC2)cc1` (stereo not given), the Potency was 20.6 µM (active).
Take `CSc1ncccc1C(=O)Nc1cccc(S(=O)(=O)N2CCOCC2)c1`: the “activity change, negative = growth inhibition” value was 1.28%.
Consider `CC[C@]12c3[nH]c4ccc(Cl)cc4c3CCN1C(=O)[C@@H](CC(=O)NCCCOC)C[C@@H]2C(=O)N1CCN(C(=O)c2ccco2)CC1`, for which the “activity change, negative = growth inhibition” value is -26.2%.
For the compound `COc1cccc(CCNC(=O)c2cccc(NC(=O)C3=C(C)OCCS3)c2)c1`, the Potency was 23.1 µM (active).
With `CCCCn1c(N)c(N(CCOC)C(=O)CSCC(=O)Nc2cccc(C)c2)c(=O)[nH]c1=O`, the “activity change, negative = growth inhibition” value was -2.79%.
With `CCOC(=O)c1sc(=NC(=O)c2ccc(Br)cc2)n(C)c1C`, the “activity change, negative = growth inhibition” value is 3.17%.
The same measure, in the same setting: then `COc1ccc2cc(-c3nc(Cl)c4c5c(sc4n3)CC(C)CC5)c(=O)oc2c1` (stereo not given), with 3.95%; and `Cc1ccc(S(=O)(=O)NCC(=O)N2CCOCCOCCOCCOCC2)cc1`, with 2.53%.
On the same count and under the same terms, then `Cc1ccc(SCc2c(C(=O)N/N=C/C3CC=CCC3)nnn2-c2nonc2N)cc1` (stereo not given), with -6.45%; and `C/C(CC(=O)NC(C)(C)C)=N\NC(=O)c1ccco1`, with 5.55%.
Take `O=C(NCc1ccc(Cl)cc1)NCc1ccc(Cl)cc1`: the “activity change, negative = growth inhibition” value was -7.05%.
Still for that read-out and setting: to `CCOc1ccccc1NC(=O)CN1CCN(S(=O)(=O)c2ccc(Br)cc2)CC1` belongs -28.6%; to `Nc1nonc1-n1nnc(C(=O)N/N=C\c2ccncc2)c1CN1CCCCC1`, 2.3%.
The same measure, in the same setting: to `Cc1ccc(NC(=O)C2CC2c2ccccc2)cc1` (stereo not given) belongs -15.6%.
Turning to `Cc1cc2c(cc1C)NC(c1ccccn1)C1=C(CC(C)(C)CC1=O)N2` (stereo not given), the “activity change, negative = growth inhibition” value is -14.7%.
The same measure, in the same setting: to `O=c1c(Cl)c(NC2CC2)cnn1-c1ccccc1` belongs -3.31%; to `Cc1nc2c(c(C)nn2-c2ccccc2)c(C)c1CCC(=O)NCCc1ccc(Cl)cc1`, -24.3%.
For the compound `NS(=O)(=O)c1ccccc1NC(=O)c1c(O)c2ccccc2[nH]c1=O`, the “activity change, negative = growth inhibition” value was -1.4%.
Consider `COc1cc(NS(=O)(=O)c2ccc(N/C=C(\C=O)c3nc4cc(Cl)ccc4o3)cc2)nc(OC)n1`, for which the “activity change, negative = growth inhibition” value was -24.7%.
Take `O=C(O)c1ccc2c(c1)N(Cc1ccc(F)cc1)C(=O)c1ccccc1S2=O` (stereo not given): the Potency was 11.6 µM (active).
Consider `Cn1cnc([N+](=O)[O-])c1Nc1ccccc1O`, for which the “activity change, negative = growth inhibition” value is -9.13%.
As for `CC(=O)c1c(C)[nH]c(C(=O)OCC(=O)NCCC(C)C)c1C`, the “activity change, negative = growth inhibition” value is -19.5%.
Still for that read-out and setting: then `COc1cccc(-n2c(=S)sc3c(=O)n(-c4ccccc4C)c(SCC(=O)O)nc32)c1`, with 22%; and `C=CCn1c(SCC(N)=O)nnc1-c1cc2c(s1)CCC(CC)C2` (stereo not given), with -13.6%.
As for `CN(C)C(=O)[C@@H]1C[C@@H](Sc2nc3ccccc3[nH]2)CN1Cc1ccc(Cl)cc1`, the activity change, negative = growth inhibition is 0.0416% [at 9.04 µM].
Still for that read-out and setting: to `O=C(COc1ccc(/C=N/NS(=O)(=O)c2ccccc2)cc1)NCCc1ccccc1` belongs -22.2%.
On the same count and under the same terms, then `COC(=O)c1ccc(N2CCOCC2)c(NC(=O)c2ccc(Br)o2)c1`, with 0.879%.
For `COc1ccc(CCN2C(=O)N(c3cccc(OC)c3)C(=O)C2CC(=O)Nc2ccccc2)cc1` (stereo not given), the Potency is 18.4 µM (active).
In the case of `Cc1ccc(-c2csc(NC(=O)Cc3cccs3)n2)cc1C`, the Potency result was “inactive”.
In the case of `O=C1/C(=C/c2cccs2)CCc2ccccc21`, the “activity change, negative = growth inhibition” value is -33%.
Same read-out and setting: to `CC(C)C[C@H](NC(=O)N1CCn2c1nc1ccccc12)C(=O)NC1CC1` belongs -19.7%; to `O=C(NCc1cccnc1)C12CC3CC(CC(C3)C1)C2`, -4.95%.
The same measure, in the same setting: to `CC(O)c1nc2c(c(=O)n(C)c(=O)n2C)n1C` (stereo not given) belongs 5.09%.
For `CCCNC(=O)C1(C)CCN(Cc2csc(-c3ccc(Cl)cc3)n2)C1` (stereo not given), the Potency is 23.1 µM (active).
For `CCC(=O)N(Cc1ccccc1)c1ccccn1`, the Potency result is “inactive”.
Regarding `CCOc1ccc(-n2c(O)c(/C=N/Nc3nc(C)cc(C)n3)c3ccccc3c2=O)cc1`, the Potency was 2.59 µM (active).

The record behind these values is PubChem BioAssay AID686979 (National Center for Advancing Translational Sciences (NCATS), 2013).
